Test results reported in ChEMBL document CHEMBL4513216, “Probing the Open Global Health Chemical Diversity Library for Multistage-Active Starting Points for Next-Generation Antimalarials” (ACS Infect Dis, 2020).
The campaign covered roughly 69,000 compounds. About 8,600 (12%) showed an effect of 50% or more. This excerpt belongs to a sample that is enriched for strong results.

tested on: Plasmodium berghei; assay: Screen against P. berghei liver stage (PbLuc), transformed with Luciferase, at 10uM; format: functional, HepG2; settings: tested at 10 uM

| Structure (SMILES) | INHIBITION [%] |
| --- | --- |
| CC(=O)N1CCc2c(nc(N(C)C)nc2NCCC2CCCCO2)C1 (configuration not stated) | 45.1 |
| CNC(=O)[C@@H](c1ccccc1)N1CCC[C@H]1C(=O)NCc1cccnc1 | -1.12 |
| CCCN1CCC(CNC(=O)N2CCCC2c2c(C)n[nH]c2C)CC1 (configuration not stated) | 24.3 |
| Cn1ncc(Cl)c1C(=O)NCCN1CCC(O)(c2ccc(F)cc2)CC1 | 6.3 |
| Cc1cc(C(=O)N2CCC3(CC2)COCCN(c2cccnc2)C3)[nH]n1 | 24.6 |
| CC(Cn1cccn1)NC(=O)NCc1ccc(S(C)(=O)=O)cc1 (configuration not stated) | 19.5 |
| Cc1nc(N2CCOCC2)nc2c1CCN(Cc1nccn1C)CC2 | 38.5 |
| Cc1nc(CN2CCC3(CCCN(Cc4cccnc4)C3)C2=O)cs1 (configuration not stated) | 36.2 |
| C[C@]1(O)CCN(Cc2ncccc2F)C[C@@H]1Oc1cccc(F)c1 | -4.51 |
| Cc1noc(CN2CCCC(Cn3nc(C)nc3C)C2)n1 (configuration not stated) | 27.8 |
| O=C(c1ccccc1F)N1CCCn2c(CN3CCCCC3)nnc2C1 | 18.3 |
| Cc1ccn(CCC(=O)N2CCCC(Cc3cccnc3)C2)n1 (configuration not stated) | 41.2 |
| Cc1ccccc1N1CCCN(C(=O)CN2C(=O)OC[C@@H]2C(C)C)CC1 | 23 |
| CCOc1ccccc1Oc1ccc(CN)cn1 | 60.3 |
| CCCC(NC(=O)c1cncc(C)c1)c1nnn[nH]1 (configuration not stated) | 23.5 |
| COCCN1CCC2(C1)c1ccccc1S(=O)(=O)N2Cc1ccccc1 (configuration not stated) | 15.3 |
| CC(=O)N1CCCN(C(C(=O)O)c2ccc(C)cc2C)CC1 (configuration not stated) | 41.3 |
| NC(=O)NC(=O)C(c1ccccc1)N1CCN(Cc2ccc(Cl)s2)CC1 (configuration not stated) | 50.4 |
| CCC(=O)NCC(c1ccc(SC)cc1)N1CCc2sccc2C1 (configuration not stated) | 28.3 |
| CCN(CC)C(=O)CCc1nc(-c2cnn3c(C)cc(C)nc23)no1 | 57.7 |
| Cc1noc(C)c1C(=O)NCC(c1ccsc1)N(C)C (configuration not stated) | -38.7 |
| CCS(=O)(=O)NC[C@]12COC[C@H]1CN(Cc1ccsc1)C2 | 53.9 |
| O=S(=O)(c1cnccc1N1CCN(CCO)CC1)N1CCCCC1 | 8.38 |
| Cc1nc(COC[C@H]2CC[C@H]3[C@H](CCN3c3ncccn3)O2)cs1 | 42.7 |

| Structure (SMILES) | INHIBITION [%] |
| --- | --- |
| O=C(NC1CCC1)C1=NOC2(CCN(Cc3ccccc3)C2)C1 (configuration not stated) | 57.9 |
| Cc1ncsc1CN1C[C@@H]2COC[C@]2(C(=O)NC2CC(F)(F)C2)C1 | 32.1 |
| COc1ccc(CC(=O)N2CCN(c3nccn3C)CC2)cc1 | 40 |
| Cc1nnc(CN(C)Cc2ccc(C(=O)Nc3sccc3C#N)cc2)o1 | 15.9 |
| O=C(C1CC1)N1C[C@H]2CNC[C@@]2(C(=O)NCCCc2ccccc2)C1 | 32.5 |
| Cc1c(-c2ccccc2)ncn1CCCNc1cccnc1 | 22.7 |
| CCn1ccnc1CN1CCCN(C(=O)c2cc[nH]n2)CC1 | -18.45 |
| Cc1cnn(CCNCC(O)COc2ccc3ccccc3c2)c1 (configuration not stated) | 17.4 |
| Cn1ncc2c1C(COCC1CC1)CN(C(=O)c1ccoc1)C2 (configuration not stated) | 25.6 |
| COCCC(=O)N1CCC2(CCCN2Cc2ccccc2)C1 (configuration not stated) | -22.5 |
| CCOc1ccccc1-n1c(C2CC2)n[nH]c1=O | -8.25 |
| CNC(=O)C1CN(C(=O)c2ccncc2)CCN(S(C)(=O)=O)C1 (configuration not stated) | 7.7 |
| COCCN(C)C[C@@H]1CN(C(=O)C(C)(C)c2ccccc2)C[C@@H]1CO | 60.6 |
| COCc1noc(-c2cc(Cl)c3c(c2)OCO3)n1 | -26.1 |
| Cc1cnnn1Cc1nnn2c1CN(Cc1cccs1)CCC2 | 45.8 |
| Cc1occc1CNC(=O)N1CCC(Cc2cnn(C)c2)C1 (configuration not stated) | -24.15 |
| Cn1nccc1NC(=O)CN1CCc2sccc2C1 | 18.6 |
| CC(=O)NCC1CCC2(CCN(c3ncc(C(C)=O)c(C)n3)CC2)O1 (configuration not stated) | 56.7 |
| CC(NC(=O)c1ccc(=O)n(C)c1)c1ccc(OCC2CC2)c(F)c1 (configuration not stated) | 40.97 |
| CCS(=O)(=O)NCC1Cn2nnc(-c3cccc(C)c3)c2CO1 (configuration not stated) | 50.3 |
| CCOc1ccc(CNC(=O)N(C)CC(C)(C)O)cc1C | 62.8 |
| CN1N=C(c2nc(Cc3cccc(Br)c3)no2)CCC1=O | 25.4 |
| CCN1CCC(N2CCN(c3cc(-c4nc(C)no4)ccn3)CC2)CC1 | 33.8 |
| CC(C)(CNc1ccc(C#N)c(C(F)(F)F)c1)C(N)=O | -21 |

| Structure (SMILES) | INHIBITION [%] |
| --- | --- |
| O=C(c1cc2c(s1)CCC2)N1CCC(c2ccncc2)CC1 | 32.3 |
| COCCCNc1c(-c2ccc(C)cc2)c(=O)c1=O | 35.1 |
| CCNC(=O)COc1ccc(C(=O)NC(C)CCc2ccco2)cc1 (configuration not stated) | 20.6 |
| CN1CCN(c2ccccc2NC(=O)NCCc2ccc(O)cc2)CC1 | 35.1 |
| Cc1cc(F)ccc1NC(=O)NCC(C)N1CCOCC1 (configuration not stated) | 39 |
| Cc1nc(C)c(CC(=O)N2CCC(c3ccn4nccc4n3)CC2)s1 | 4.13 |
| COCCN(Cc1nc2c(cnn2C)c(=O)[nH]1)C(C)COC (configuration not stated) | -7.35 |
| COCCCN1CCc2cncnc2C1 | 40.3 |
| CN(C)C(=O)c1cc(S(=O)(=O)N2CCCC2Cn2ccnc2)cn1C (configuration not stated) | 61.5 |
| CN1CCC(NC(=O)Nc2cnn(-c3ccccc3Cl)c2)C1=O (configuration not stated) | 37.7 |
| O=C(NCC1CCOC1)N1CCN(Cc2ccc3c(c2)OCO3)CC1 (configuration not stated) | 33.3 |
| CCc1noc(CNCCn2cc(C)cn2)n1 | -9.37 |
| CCn1nc(CC(C)C)cc1C(=O)NCCS(=O)(=O)N(C)C | 7.25 |
| COc1ccc(OC)c(C(C)NC(=O)c2nn(C)c(C)c2Br)c1 (configuration not stated) | -1.84 |
| COc1cc(NC(=O)N2CCCC2c2nncn2C)ccc1Br (configuration not stated) | 55.6 |
| C[C@H]1C[C@@H]2CCN(Cc3nccs3)C[C@H]2O1 | 20.1 |
| CN1CCN(c2ccccc2NC(=O)NCCc2ccccc2)CC1 | 64.3 |
| Cc1cc(C2CCCN(CC(=O)N3CCCc4ccccc43)C2)n[nH]1 (configuration not stated) | 19.9 |
| COc1ccc(C[C@H]2CN(C(=O)c3cscn3)CC[C@@H]2OC)cc1 | 22.3 |
| Cn1c(=O)c2cc(C(=O)NCCc3ccccc3)ccc2n(C)c1=O | -0.371 |
| c1ccc2sc(CN3CCOC(Cn4cncn4)C3)nc2c1 (configuration not stated) | 85.9 |
| CC(=O)Nc1cccc(CN2CCN(C3=NCC(C)(C)S3)CC2)c1 | 42.1 |
| Cc1ccc(CN2C[C@@H]3COC[C@H](NS(C)(=O)=O)[C@@H]3C2)o1 | 6.38 |
| CCN1CCN(C(=O)COCc2cccc(OC)c2)CC1 | -28.675 |

| Structure (SMILES) | INHIBITION [%] |
| --- | --- |
| CCCn1cc(-c2cc(-c3cc(CC)n[nH]3)c(C#N)c(N)n2)c(C)n1 | 64.5 |
| CCCn1c(C)c(CC(=O)N(C)CCO)c2c1CC(C)(C)CC2=O | 48.1 |
| CCc1c(C)n(CC(=O)OC)c2nc3ccccc3n2c1=O | 15 |
| Cc1ccc(-c2ncc(CNc3cnccc3CO)s2)cc1 | 80 |
| CC(C)n1cnc2ccc(NC(=O)CCCn3cccn3)cc2c1=O | -5.38 |
| CN1CCOCC12CCN(Cc1ccoc1)CC2 | -13.2 |
| CSc1nccc(N2CCC3(CCCN(Cc4ccc(F)cc4)C3)C2)n1 (configuration not stated) | 85.2 |
| O=C(c1ccon1)N1CCCC(n2cncn2)C1 (configuration not stated) | 9.82 |
| CC1CS(=O)(=O)CCN1CCCc1ccc(C(F)(F)F)cc1 (configuration not stated) | 10.1 |
| CN1C[C@H](O)[C@]2(CCN(Cc3ccc(F)c(F)c3)C2)S1(=O)=O | 54 |
| Fc1ccc(C2CN(c3ncnc4nc[nH]c34)CCO2)cc1 (configuration not stated) | -28.6 |
| Cc1ccc(CN2C[C@@H]3C[C@H](C(=O)NCc4cccnc4)[C@H](C2)O3)cc1 | 42.3 |
| CC(C)c1nnc2n1CCN(C(=O)c1cnc(C3CC3)s1)C2 | 43.1 |
| N#Cc1cccc(CNCCNC(=O)Cc2cccc(F)c2)c1 | 29.2 |
| COc1ccc(CC2(C(=O)O)CCN(c3nc(C)ncc3C)CC2)cc1 | -1.25 |
| COc1ccccc1C(O)CNc1c(C#N)c(=O)n(C)c(=O)n1C (configuration not stated) | 46.2 |
| CN1CCOC[C@H]1c1nc(-c2ccccc2)c[nH]1 | -23.1 |
| CCc1cccc(N2CCC(NC(=O)c3cc[nH]n3)CC2)c1 | 77.3 |
| COc1c(CNC(c2ccccc2)c2ccc(F)cc2)c(C)nn1C (configuration not stated) | 35.4 |
| CC(C)c1cc(C(=O)N2CCN(Cc3ccsc3)CC2)n[nH]1 | 36.3 |
| Cc1c(C(=O)NCC(C)C)nnn1-c1cccc2c1CCN(C)C2 | 56.1 |
| CCn1nc(C)c(NC(=O)CN2CC[C@@H](F)C2)c1C | 24.5 |
| COC(C)(CNS(=O)(=O)c1cnn(C)c1)c1ccccc1F (configuration not stated) | -19.1 |
| CCOC(=O)CNC(=O)NCc1cccn1Cc1ccccc1 | 40.8 |

| Structure (SMILES) | INHIBITION [%] |
| --- | --- |
| O=C(CNC(=O)N1CCc2c([nH]c3ccc(Cl)cc23)C1)NC1CCCC1 | -6.91 |
| COCCC(=O)N1CCn2c(COCC3CC3)cnc2C1C (configuration not stated) | 51.2 |
| COc1ccccc1CC1CCCN(C(=O)c2n[nH]c3c2CCC3)C1 (configuration not stated) | 19 |
| CCCC(=O)N1CCN(CC(O)COCC)CC1 (configuration not stated) | -2.53 |
| Cc1cccc(C(=O)N2CC(Cc3nccc4ccn(C)c34)C2)n1 | -23.8 |
| Cc1cc2nc(C(C)C)cc(N(C)CC3CCCN(CCO)C3)n2n1 (configuration not stated) | 58.5 |
| Cc1nc(C)n(CC2CCCN2Cc2cc(-c3cccs3)on2)n1 (configuration not stated) | 40.65 |
| COc1cc(C(=O)N2CCO[C@H]3[C@H](OCC4CC4)CC[C@@H]32)ccc1F | 30.5 |
| Cc1nn(C)c(C)c1-c1nccnc1CC1CCNCC1 | -17.9 |
| Cn1ccc(N2CCCC(NC(=O)c3ccsc3)C2=O)n1 (configuration not stated) | 72.5 |
| CCCOCC(=O)NC1CCc2nc(C)cn2C1 (configuration not stated) | 1.58 |
| O=C(C1CC1)N1CCC(Nc2nc(O)cc(-c3ccsc3)n2)CC1 | -5.78 |
| O=C(C1CN(CC2CCOCC2)CC12CCOCC2)N1CCOCC1 (configuration not stated) | 23.3 |
| CCc1noc(CN2CCCN(Cc3cccs3)CC2)n1 | -47.6 |
| CCOCC1c2c(ncn2C)CCN1C(=O)c1ccoc1 (configuration not stated) | -3.17 |
| Cc1ccc(C(=O)NCCCN(C)S(C)(=O)=O)cc1-n1cccc1 | 12.9 |
| CN(C)C(=O)C1CCCN1CCCNC(=O)c1cccc2[nH]ncc12 (configuration not stated) | 23.2 |
| COCCOc1nc(-c2ccccc2Cl)no1 | 14.9 |
| Cc1cc2ccccc2n1CC(=O)NCC(=O)N1CCOCC1 | 8.41 |
| O=C(c1cc[nH]n1)N1CCC(c2cc(Nc3ccccn3)n[nH]2)CC1 | -3.31 |
| Cc1ccoc1C(=O)N1CCCC(c2cc(C(F)(F)F)[nH]n2)C1 (configuration not stated) | 62.6 |
